# The supplement of paper PMC4466140
# Tests used:
# Assay in all cases: SPOT peptide array binding signal intensity (averaged, normalized) (arbitrary units (background-subtracted, floor 0; scale differs between SH3 domains)); higher = stronger binding of the SH3 domain to the peptide
# [1] = molecular target: AgAbp1
# Procedure, shortened: (§1)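 To measure binding, SH3 domains from four yeast species were fused to GST, expressed in E. coli BL21(DE3) and purified on glutathione Sepharose. Each domain was incubated at 10 μg/ml overnight at 4°C on cellulose membranes with synthetic 15-mer peptides whose cysteines were replaced by serines. Anti-GST antibody, an HRP anti-mouse secondary and luminol were used for detection, and images were quantified with Genespotter. Reported binding signal is normalized, background-subtracted spot intensity averaged over replicates, in arbitrary units that differ between domains.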
# [2] = molecular target: AgBbc1
# Procedure, shortened: as §1
# [3] = molecular target: AgBem1-D1
# Procedure, shortened: as §1
# [4] = molecular target: AgBzz1-D1
# Procedure, shortened: as §1
# [5] = molecular target: AgBzz1-D2
# Procedure, shortened: as §1
# [6] = molecular target: AgCyk3
# Procedure, shortened: as §1
# [7] = molecular target: AgFus1
# Procedure, shortened: as §1
# [8] = molecular target: AgHof1
# Procedure, shortened: as §1
# [9] = molecular target: AgHse1
# Procedure, shortened: as §1
# [10] = molecular target: AgLsb1
# Procedure, shortened: as §1
# [11] = molecular target: AgLsb4
# Procedure, shortened: as §1
# [12] = molecular target: AgMyo5
# Procedure, shortened: as §1
# [13] = molecular target: AgNbp2
# Procedure, shortened: as §1
# [14] = molecular target: AgRvs167
# Procedure, shortened: as §1
# [15] = molecular target: AgSho1
# Procedure, shortened: as §1
# [16] = molecular target: AgSla1-D1-D2
# Procedure, shortened: as §1
# [17] = molecular target: AgSla1-D3
# Procedure, shortened: as §1
# [18] = molecular target: CaAbp1-D1
# Procedure, shortened: as §1
# [19] = molecular target: CaAbp1-D2
# Procedure, shortened: as §1
# [20] = molecular target: CaBbc1
# Procedure, shortened: as §1
# [21] = molecular target: CaBem1-D1
# Procedure, shortened: as §1
# [22] = molecular target: CaBzz1-D1
# Procedure, shortened: as §1
# [23] = molecular target: CaBzz1-D2
# Procedure, shortened: as §1
# [24] = molecular target: CaCyk3
# Procedure, shortened: as §1
# [25] = molecular target: CaFus1
# Procedure, shortened: as §1
# [26] = molecular target: CaHof1
# Procedure, shortened: as §1
# [27] = molecular target: CaHse1
# Procedure, shortened: as §1
# [28] = molecular target: CaLsb1
# Procedure, shortened: as §1
# [29] = molecular target: CaLsb4
# Procedure, shortened: as §1
# [30] = molecular target: CaMyo5
# Procedure, shortened: as §1
# [31] = molecular target: CaNbp2
# Procedure, shortened: as §1
# [32] = molecular target: CaRvs167
# Procedure, shortened: as §1
# [33] = molecular target: CaRvs167-3
# Procedure, shortened: as §1
# [34] = molecular target: CaSho1
# Procedure, shortened: as §1
# [35] = molecular target: CaSla1-D1-D2
# Procedure, shortened: as §1
# [36] = molecular target: CaSla1-D3
# Procedure, shortened: as §1
# [37] = molecular target: ScAbp1
# Procedure, shortened: as §1
# [38] = molecular target: ScBbc1
# Procedure, shortened: as §1
# [39] = molecular target: ScBem1-D1
# Procedure, shortened: as §1
# [40] = molecular target: ScBzz1-D1
# Procedure, shortened: as §1
# [41] = molecular target: ScBzz1-D2
# Procedure, shortened: as §1
# [42] = molecular target: ScCyk3
# Procedure, shortened: as §1
# [43] = molecular target: ScFus1
# Procedure, shortened: as §1
# [44] = molecular target: ScHof1
# Procedure, shortened: as §1
# [45] = molecular target: ScHse1
# Procedure, shortened: as §1
# [46] = molecular target: ScLsb1
# Procedure, shortened: as §1
# [47] = molecular target: ScLsb2
# Procedure, shortened: as §1
# [48] = molecular target: ScLsb3
# Procedure, shortened: as §1
# [49] = molecular target: ScLsb4
# Procedure, shortened: as §1
# [50] = molecular target: ScMyo3
# Procedure, shortened: as §1
# [51] = molecular target: ScMyo5
# Procedure, shortened: as §1
# [52] = molecular target: ScNbp2
# Procedure, shortened: as §1
# [53] = molecular target: ScPex13
# Procedure, shortened: as §1
# [54] = molecular target: ScRvs167
# Procedure, shortened: as §1
# [55] = molecular target: ScSho1
# Procedure, shortened: as §1
# [56] = molecular target: ScSla1-D1-D2
# Procedure, shortened: as §1
# [57] = molecular target: ScSla1-D3
# Procedure, shortened: as §1
# [58] = molecular target: SpAbp1-D1
# Procedure, shortened: as §1
# [59] = molecular target: SpBbc1
# Procedure, shortened: as §1
# [60] = molecular target: SpBzz1-D1
# Procedure, shortened: as §1
# [61] = molecular target: SpBzz1-D2
# Procedure, shortened: as §1
# [62] = molecular target: SpCyk3
# Procedure, shortened: as §1
# [63] = molecular target: SpHof1
# Procedure, shortened: as §1
# [64] = molecular target: SpHof1-2
# Procedure, shortened: as §1
# [65] = molecular target: SpHof1-3
# Procedure, shortened: as §1
# [66] = molecular target: SpHse1
# Procedure, shortened: as §1
# [67] = molecular target: SpLsb1
# Procedure, shortened: as §1
# [68] = molecular target: SpLsb4
# Procedure, shortened: as §1
# [69] = molecular target: SpMyo1
# Procedure, shortened: as §1
# [70] = molecular target: SpNbp2
# Procedure, shortened: as §1
# [71] = molecular target: SpPex13
# Procedure, shortened: as §1
# [72] = molecular target: SpRvs167
# Procedure, shortened: as §1
# [73] = molecular target: SpSla1-D1-D2
# Procedure, shortened: as §1
# [74] = molecular target: SpSla1-D3
# Procedure, shortened: as §1
binder,measurement,setting,value
MKRSRPSRSIPYTTP,SPOT peptide array binding signal intensity,[1],92
same,SPOT peptide array binding signal intensity,[2],65.5
same,SPOT peptide array binding signal intensity,[3],152
same,SPOT peptide array binding signal intensity,[4],53
same,SPOT peptide array binding signal intensity,[5],22
same,SPOT peptide array binding signal intensity,[6],8
same,SPOT peptide array binding signal intensity,[7],121
same,SPOT peptide array binding signal intensity,[8],23.5
same,SPOT peptide array binding signal intensity,[9],274
same,SPOT peptide array binding signal intensity,[10],3.5
same,SPOT peptide array binding signal intensity,[11],37
same,SPOT peptide array binding signal intensity,[12],3.25
same,SPOT peptide array binding signal intensity,[13],324
same,SPOT peptide array binding signal intensity,[14],2.5
same,SPOT peptide array binding signal intensity,[15],30.5
same,SPOT peptide array binding signal intensity,[16],21.5
same,SPOT peptide array binding signal intensity,[17],≤ 0
same,SPOT peptide array binding signal intensity,[18],504
same,SPOT peptide array binding signal intensity,[19],476
same,SPOT peptide array binding signal intensity,[20],347
same,SPOT peptide array binding signal intensity,[21],47.5
same,SPOT peptide array binding signal intensity,[22],172
same,SPOT peptide array binding signal intensity,[23],158
same,SPOT peptide array binding signal intensity,[24],108
same,SPOT peptide array binding signal intensity,[25],334
same,SPOT peptide array binding signal intensity,[26],≤ 0
same,SPOT peptide array binding signal intensity,[27],55.5
same,SPOT peptide array binding signal intensity,[28],2.75
same,SPOT peptide array binding signal intensity,[29],590
same,SPOT peptide array binding signal intensity,[30],13.8
same,SPOT peptide array binding signal intensity,[31],421
same,SPOT peptide array binding signal intensity,[32],18.3
same,SPOT peptide array binding signal intensity,[33],2
same,SPOT peptide array binding signal intensity,[34],250
same,SPOT peptide array binding signal intensity,[35],60
same,SPOT peptide array binding signal intensity,[36],14
same,SPOT peptide array binding signal intensity,[37],20
same,SPOT peptide array binding signal intensity,[38],18.8
same,SPOT peptide array binding signal intensity,[39],7
same,SPOT peptide array binding signal intensity,[40],27
same,SPOT peptide array binding signal intensity,[41],23
same,SPOT peptide array binding signal intensity,[42],37
same,SPOT peptide array binding signal intensity,[43],129
same,SPOT peptide array binding signal intensity,[44],0.5
same,SPOT peptide array binding signal intensity,[45],570
same,SPOT peptide array binding signal intensity,[46],10.2
same,SPOT peptide array binding signal intensity,[47],4
same,SPOT peptide array binding signal intensity,[48],320
same,SPOT peptide array binding signal intensity,[49],72
same,SPOT peptide array binding signal intensity,[50],10.5
same,SPOT peptide array binding signal intensity,[51],8
same,SPOT peptide array binding signal intensity,[52],620
same,SPOT peptide array binding signal intensity,[53],10
same,SPOT peptide array binding signal intensity,[54],19.8
same,SPOT peptide array binding signal intensity,[55],351
same,SPOT peptide array binding signal intensity,[56],126
same,SPOT peptide array binding signal intensity,[57],43.5
same,SPOT peptide array binding signal intensity,[58],507
same,SPOT peptide array binding signal intensity,[59],15.5
same,SPOT peptide array binding signal intensity,[60],239
same,SPOT peptide array binding signal intensity,[61],1.5
same,SPOT peptide array binding signal intensity,[62],14
same,SPOT peptide array binding signal intensity,[63],50.2
same,SPOT peptide array binding signal intensity,[64],30
same,SPOT peptide array binding signal intensity,[65],244
same,SPOT peptide array binding signal intensity,[66],177
same,SPOT peptide array binding signal intensity,[67],4.5
same,SPOT peptide array binding signal intensity,[68],580
same,SPOT peptide array binding signal intensity,[69],82.5
same,SPOT peptide array binding signal intensity,[70],224
same,SPOT peptide array binding signal intensity,[71],16
same,SPOT peptide array binding signal intensity,[72],10.8
same,SPOT peptide array binding signal intensity,[73],≤ 0
same,SPOT peptide array binding signal intensity,[74],7
RRASLFPRDPKRLRP,SPOT peptide array binding signal intensity,[1],89.5
same,SPOT peptide array binding signal intensity,[2],87.5
same,SPOT peptide array binding signal intensity,[3],169
same,SPOT peptide array binding signal intensity,[4],87
same,SPOT peptide array binding signal intensity,[5],49
same,SPOT peptide array binding signal intensity,[6],3
same,SPOT peptide array binding signal intensity,[7],223
same,SPOT peptide array binding signal intensity,[8],22.2
same,SPOT peptide array binding signal intensity,[9],1070
same,SPOT peptide array binding signal intensity,[10],1
same,SPOT peptide array binding signal intensity,[11],112
same,SPOT peptide array binding signal intensity,[12],2.5
same,SPOT peptide array binding signal intensity,[13],107
same,SPOT peptide array binding signal intensity,[14],0.5
same,SPOT peptide array binding signal intensity,[15],67.5
same,SPOT peptide array binding signal intensity,[16],116
same,SPOT peptide array binding signal intensity,[17],7.5
same,SPOT peptide array binding signal intensity,[18],520
same,SPOT peptide array binding signal intensity,[19],362
same,SPOT peptide array binding signal intensity,[20],304
same,SPOT peptide array binding signal intensity,[21],83
same,SPOT peptide array binding signal intensity,[22],131
same,SPOT peptide array binding signal intensity,[23],128
same,SPOT peptide array binding signal intensity,[24],39
same,SPOT peptide array binding signal intensity,[25],724
same,SPOT peptide array binding signal intensity,[26],1.5
same,SPOT peptide array binding signal intensity,[27],13.2
same,SPOT peptide array binding signal intensity,[28],0.25
same,SPOT peptide array binding signal intensity,[29],58.5
same,SPOT peptide array binding signal intensity,[30],4.5
